PubChem BioAssay (Tox21)
Records with an inconclusive call do not appear. The source made the active and inactive calls. Unless noted, calls come from the whole dose curve; as a rule, active = well fitted curve in the direction sought with a large enough effect in the repeat runs; inconclusive = weak or mixed curves; inactive = no such curve, though single readings can be large; an effect the other way counts as inactive or inconclusive.

Key:
[1] = target: Thyrotropin receptor (Homo sapiens) (UniProt P16473); experiment: qHTS assay to identify small molecule antagonists of the thyroid stimulating hormone receptor (TSHR) signaling pathway (AID 1259385; calls by dose curve; note: nearly all actives have a fitted effect of over 20% in size)
Chain of Thyrotropin receptor (Homo sapiens) (P16473 whole entry, looked up): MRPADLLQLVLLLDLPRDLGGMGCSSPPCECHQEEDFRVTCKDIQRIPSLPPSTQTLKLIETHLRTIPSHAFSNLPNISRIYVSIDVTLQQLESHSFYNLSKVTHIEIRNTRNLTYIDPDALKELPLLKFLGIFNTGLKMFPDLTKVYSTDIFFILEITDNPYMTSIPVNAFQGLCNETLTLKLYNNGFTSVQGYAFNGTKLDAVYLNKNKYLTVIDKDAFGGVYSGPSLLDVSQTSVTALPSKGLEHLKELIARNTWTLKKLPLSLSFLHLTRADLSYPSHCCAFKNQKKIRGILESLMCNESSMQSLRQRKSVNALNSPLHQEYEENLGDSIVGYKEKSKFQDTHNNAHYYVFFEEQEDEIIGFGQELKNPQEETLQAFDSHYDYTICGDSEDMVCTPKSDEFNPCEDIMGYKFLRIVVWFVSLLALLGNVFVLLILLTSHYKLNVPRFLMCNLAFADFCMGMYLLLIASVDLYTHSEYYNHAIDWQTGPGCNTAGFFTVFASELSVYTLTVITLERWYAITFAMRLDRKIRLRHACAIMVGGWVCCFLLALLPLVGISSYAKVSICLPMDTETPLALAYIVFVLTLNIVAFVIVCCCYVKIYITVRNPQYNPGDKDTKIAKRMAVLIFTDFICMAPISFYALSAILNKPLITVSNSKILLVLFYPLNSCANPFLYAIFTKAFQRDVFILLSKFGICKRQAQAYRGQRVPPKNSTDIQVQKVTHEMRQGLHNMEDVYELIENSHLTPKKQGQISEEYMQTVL
Procedure, shortened: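 TSHR-HEK293 cells were plated and held 18 h at 37C/5% CO2, then given compound plus Ro20-1724 and stimulated with TSH at 1.5 ng/mL final. After 30 min at room temperature, cAMP was detected with cAMP-d2/anti-cAMP-cryptate (1 h) by fluorescence.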

[2] = qHTS assay to identify small molecule agonists of the estrogen receptor alpha (ER-alpha) signaling pathway in the presence of an antagonist - cell viability counter screen (AID 1259386);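 note: series mostly up to about 92 µM; cells exposed to compounds for 22 h at 37 °C before the viability read; nearly all actives have a fitted effect of over 30% in size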
Procedure, shortened: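 Cell viability in VM7Luc4E2 cells (endogenous full-length ER-alpha) measured by CellTiter-Fluor fluorescence in the same wells as the luciferase screen. Cells pre-cultured 5 days in charcoal-stripped serum, then treated 22 h with compounds at 15 concentrations plus 10.0nM ICI-182,780.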

[3] = target: Progesterone receptor (Homo sapiens) (UniProt P06401); experiment: qHTS assay to identify small molecule agonists of the progesterone receptor (PR) signaling pathway (AID 1346784; calls by dose curve; note: nearly all actives have a fitted effect of over 30% in size)
Chain of Progesterone receptor (Homo sapiens) (P06401 whole entry, looked up): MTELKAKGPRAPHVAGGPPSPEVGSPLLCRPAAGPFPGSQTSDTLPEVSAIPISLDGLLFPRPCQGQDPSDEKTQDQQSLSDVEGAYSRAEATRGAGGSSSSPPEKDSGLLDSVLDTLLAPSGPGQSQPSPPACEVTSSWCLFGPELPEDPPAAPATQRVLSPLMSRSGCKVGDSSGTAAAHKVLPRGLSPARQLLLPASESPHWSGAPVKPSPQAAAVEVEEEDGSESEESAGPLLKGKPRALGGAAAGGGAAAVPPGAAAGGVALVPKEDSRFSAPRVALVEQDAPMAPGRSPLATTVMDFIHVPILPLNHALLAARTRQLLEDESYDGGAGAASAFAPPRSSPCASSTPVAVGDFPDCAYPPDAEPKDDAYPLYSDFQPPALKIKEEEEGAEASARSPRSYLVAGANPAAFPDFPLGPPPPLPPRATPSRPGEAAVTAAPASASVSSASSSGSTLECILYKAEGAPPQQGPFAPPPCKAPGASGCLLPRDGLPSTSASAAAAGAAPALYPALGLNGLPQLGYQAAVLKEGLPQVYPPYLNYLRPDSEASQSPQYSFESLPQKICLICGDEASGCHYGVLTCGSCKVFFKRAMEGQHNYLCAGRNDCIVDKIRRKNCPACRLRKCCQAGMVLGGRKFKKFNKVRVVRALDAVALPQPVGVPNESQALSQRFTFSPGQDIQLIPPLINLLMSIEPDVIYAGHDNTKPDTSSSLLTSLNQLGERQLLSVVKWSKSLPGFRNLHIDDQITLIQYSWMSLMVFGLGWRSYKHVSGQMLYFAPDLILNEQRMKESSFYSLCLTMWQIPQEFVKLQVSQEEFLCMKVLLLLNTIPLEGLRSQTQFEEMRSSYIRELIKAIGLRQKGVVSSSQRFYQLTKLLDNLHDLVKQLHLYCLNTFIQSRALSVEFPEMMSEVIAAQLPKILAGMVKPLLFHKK
Procedure, shortened: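 Agonist qHTS: compounds pinned onto 3,000 PR-UAS-bla HEK 293T cells per well in charcoal-stripped serum medium, 16hr at 37C, then beta-lactamase activity measured by LiveBLAzer FRET fluorescence after 2 hours at room temperature.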

[4] = target: Progesterone receptor (Homo sapiens) (UniProt P06401); experiment: qHTS assay to identify small molecule antagonists of the progesterone receptor (PR) signaling pathway (AID 1346795; active = well fitted inhibition curve with a large enough effect in the signal ratio in the repeat runs, not every such curve was filed as active; the % refers to the signal ratio)
Procedure, shortened: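 Antagonist mode with agonist R5020 at 1 nM final and 16 hr incubation at 37C. Reporter was beta-lactamase driven by UAS in HEK293T (PR-UAS-bla), 2% charcoal-stripped serum; signal from LiveBLAzer FRET substrate, 2 hr at room temperature.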

[5] = qHTS assay to identify small molecule antagonists of the progesterone receptor (PR) signaling pathway - cell viability counter screen (AID 1346798); note: series mostly up to about 92 µM; nearly all actives have a fitted effect of over 50% in size
Procedure, shortened: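 Cytotoxicity read as CellTiter-Glo luminescence (30 min, room temperature) in the same wells as the beta-lactamase readout. HEK293T PR-UAS-bla cells in charcoal-stripped 2% FBS received compound and R5020, then 16 h at 37C, 5% CO2.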

[6] = qHTS assay to identify small molecule agonists of the progesterone receptor (PR) signaling pathway - cell viability counter screen (AID 1346799; calls by dose curve; note: nearly all actives have a fitted effect of over 45% in size)
Procedure, shortened: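 Cytotoxicity measured by CellTiter-Glo luminescence (30 min, RT) in the same wells as the PR beta-lactamase agonist read. Those HEK293T cells had 16 h compound treatment at 37 C in 2% charcoal-stripped FBS medium.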

[7] = qHTS assay to identify small molecule antagonists of the TGF-beta/Smad signaling pathway - cell viability counter screen (AID 1346824); note: nearly all actives have a fitted effect of over 50% in size
Procedure, shortened: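 SBE-bla HEK 293T cells were plated overnight at 37 C, then given compounds in DMSO plus TGF-beta1 (added as 0.25 ng/mL solution) for 5 hr. After the bla read, CellTiter-Glo was added to the same wells and luminescence read after 30 min at room temperature.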

[8] = qHTS assay to identify small molecule agonists of the TGF-beta/Smad signaling pathway - cell viability counter screen (AID 1346829); note: top concentration of the series differs between compounds; nearly all actives have a fitted effect of over 45% in size
Procedure, shortened: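 Same-well cytotoxicity: CellTiter-Glo added after the 2 hr room-temperature beta-lactamase substrate step, luminescence measured 30 min later; cells had 5 hr of compound at 37 C.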

[9] = qHTS assay to identify small molecule agonists of the TGF-beta/Smad signaling pathway (AID 1346859; active = well fitted activation curve with a large enough effect in the signal ratio in the repeat runs, not every such curve was filed as active; the % refers to the signal ratio; note: series mostly up to about 77 µM)
Procedure, shortened: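 Fluorescence (ex 405 nm; em 460 and 530 nm) was read 2 h after LiveBLAzer FRET substrate at RT. The preceding compound treatment of overnight-plated SBE-bla HEK293T cells lasted 5 h at 37 C.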

[10] = Human pregnane X receptor (PXR) small molecule agonists, qHTS cell viability counter screen (AID 1346977); note: nearly all actives have a fitted effect of over 50% in size
Procedure, shortened: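 Same-well viability read: CellTiter-Fluor added after 23 hr compound exposure, fluorescence measured 1 hr later. Cells were PXR-Luc HepG2 seeded at 2,000/well in 5% charcoal-stripped FBS medium, rested 5 hr before dosing at 37 C.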

[11] = Caspase-3/7 induction in HepG2 cells by small molecules, qHTS assay (AID 1346978); note: nearly all actives have a fitted effect of over 15% in size
Procedure, shortened: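 Wild-type HepG2 cells (2,000/well) were settled 5 h at 37 C, 5% CO2, then exposed to compounds in DMSO for 17 h. Caspase-3/7 activity was read by luminescence 30 min after adding Caspase-Glo 3/7 reagent at room temperature.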

[12] = Caspase-3/7 induction in CHO-K1 cells by small molecules, qHTS cell viability counter screen (AID 1346979); note: nearly all actives have a fitted effect of over 35% in size
Procedure, shortened: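 Cytotoxicity counter screen: CellTiter-Fluor added to compound-treated wild-type CHO-K1 cells at 16 h (37C, 5% CO2), fluorescence measured 1 h later; same wells as caspase-3/7 measurement.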

[13] = Caspase-3/7 induction in CHO-K1 cells by small molecules, qHTS assay (AID 1346980); note: nearly all actives have a fitted effect of over 15% in size
Procedure, shortened: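 Wild-type cells were seeded at 1,500 per well and settled 5 hr at 37 C, 5% CO2, then exposed to DMSO-dissolved compounds for 17 hr. Caspase-Glo 3/7 reagent was added, and luminescence was read after 30min at room temperature.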

[14] = Caspase-3/7 induction in HepG2 cells by small molecules, qHTS cell viability counter screen (AID 1346981); note: series mostly up to about 92 µM; nearly all actives have a fitted effect of over 30% in size
Procedure, shortened: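 Wild-type HepG2 cells, 2,000/well, settled 5 hr at 37 C, 5% CO2 before compound addition. Viability read by CellTiter-Fluor fluorescence, reagent added after 16 hr compound exposure, then 1 hr at 37C, in the same wells as the caspase read.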

[15] = target: Nuclear receptor subfamily 1 group I member 2 (Homo sapiens) (UniProt O75469); experiment: Human pregnane X receptor (PXR) small molecule agonists, qHTS assay (AID 1346982); note: nearly all actives have a fitted effect of over 35% in size
Chain of Nuclear receptor subfamily 1 group I member 2 (Homo sapiens) (O75469 whole entry, looked up): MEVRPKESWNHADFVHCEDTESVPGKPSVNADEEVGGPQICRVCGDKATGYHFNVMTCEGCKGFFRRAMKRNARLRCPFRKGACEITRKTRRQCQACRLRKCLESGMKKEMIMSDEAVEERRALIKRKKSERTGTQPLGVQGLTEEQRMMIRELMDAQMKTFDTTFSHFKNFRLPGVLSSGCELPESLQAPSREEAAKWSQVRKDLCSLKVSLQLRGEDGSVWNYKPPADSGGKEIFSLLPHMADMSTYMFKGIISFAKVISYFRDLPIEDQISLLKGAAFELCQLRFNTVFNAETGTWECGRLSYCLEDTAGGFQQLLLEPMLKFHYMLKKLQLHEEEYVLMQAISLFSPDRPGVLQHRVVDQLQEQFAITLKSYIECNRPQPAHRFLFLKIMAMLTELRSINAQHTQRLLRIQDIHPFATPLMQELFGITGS
Procedure, shortened: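 PXR-Luc HepG2 reporter cells (CYP3A4-driven luciferase) in 5% charcoal-stripped FBS medium, plated 5 h before compound addition, then treated 24 h at 37C. Luciferase read by ONE-Glo luminescence after 30 min at room temperature.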

[16] = target: Thyrotropin-releasing hormone receptor (Homo sapiens) (UniProt P34981); experiment: qHTS assay to identify small molecule antagonists of the thyrotropin-releasing hormone receptor (TRHR) signaling pathway (AID 1346877; active = well fitted inhibition curve with a large enough effect in the repeat runs, not every such curve was filed as active; note: series mostly up to about 51 µM)
Chain of Thyrotropin-releasing hormone receptor (Homo sapiens) (P34981 whole entry, looked up): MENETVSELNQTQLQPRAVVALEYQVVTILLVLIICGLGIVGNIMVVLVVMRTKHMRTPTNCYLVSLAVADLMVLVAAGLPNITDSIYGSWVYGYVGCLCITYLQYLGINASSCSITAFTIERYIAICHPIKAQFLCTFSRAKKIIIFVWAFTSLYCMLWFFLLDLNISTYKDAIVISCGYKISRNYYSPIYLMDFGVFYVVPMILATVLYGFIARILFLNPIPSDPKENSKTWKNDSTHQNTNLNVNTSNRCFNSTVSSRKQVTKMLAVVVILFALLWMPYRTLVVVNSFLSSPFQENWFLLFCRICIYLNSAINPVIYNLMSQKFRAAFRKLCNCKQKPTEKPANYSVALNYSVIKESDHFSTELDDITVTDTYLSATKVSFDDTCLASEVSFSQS
Procedure, shortened: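 TRHR-expressing HEK293 cells loaded with calcium dye for 2 h at 37 C; compounds pre-incubated 5 min at room temperature before TRH challenge at 1 nM final. Intracellular calcium fluorescence read kinetically for 3 min; 15 concentrations in triplicate.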

[17] = target: Thyrotropin-releasing hormone receptor (Homo sapiens) (UniProt P34981); experiment: qHTS assay to identify small molecule agonists of the thyrotropin-releasing hormone receptor (TRHR) signaling pathway (AID 1346891; calls by dose curve; note: series mostly up to about 58 µM)
Procedure, shortened: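 Agonist-mode intracellular calcium readout: kinetic fluorescence over 3 min at 1 s intervals after compound addition to TRHR-HEK293 cells (18 h seeded, 2 h dye-loaded at 37 C). Fifteen concentrations, triplicates.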

[18] = target: Nuclear receptor subfamily 1 group I member 2 (Rattus norvegicus) (UniProt Q9R1A7); experiment: Rat pregnane X receptor (rPXR) activation by small molecules, qHTS assay (AID 1346983); settings: rPXR luciferase reporter cells, One-Glo luminescence, 24 h; stronger effect = higher value; note: nearly all actives have a fitted effect of over 20% in size
Chain of Nuclear receptor subfamily 1 group I member 2 (Rattus norvegicus) (Q9R1A7 whole entry, looked up): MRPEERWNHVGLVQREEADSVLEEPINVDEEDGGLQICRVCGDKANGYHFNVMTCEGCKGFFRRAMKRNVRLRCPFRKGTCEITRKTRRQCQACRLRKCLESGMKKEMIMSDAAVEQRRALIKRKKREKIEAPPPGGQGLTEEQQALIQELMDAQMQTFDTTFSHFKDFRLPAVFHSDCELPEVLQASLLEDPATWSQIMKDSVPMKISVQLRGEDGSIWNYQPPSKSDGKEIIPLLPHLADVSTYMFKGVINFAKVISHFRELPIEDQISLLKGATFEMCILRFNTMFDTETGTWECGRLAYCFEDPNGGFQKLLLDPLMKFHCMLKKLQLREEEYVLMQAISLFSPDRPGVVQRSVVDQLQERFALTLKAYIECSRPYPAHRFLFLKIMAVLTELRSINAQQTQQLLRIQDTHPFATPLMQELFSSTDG
Procedure, shortened: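 Cell-based rPXR luciferase reporter assay, 2,000 cells per well, rested 5hr at 37 C before compound addition in DMSO, then 24 hr at 37 C. One-Glo reagent was added and luminescence read after 30 min at room temperature.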

[19] = target: Nuclear receptor subfamily 1 group I member 2 (Homo sapiens) (UniProt O75469); experiment: CYP3A4 induction through human pregnane X receptor (PXR) by small molecules, qHTS assay (AID 1346984); note: nearly all actives have a fitted effect of over 40% in size
Procedure, shortened: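 DPX-2 HepG2 cells carrying a PXR response element and CYP3A4-promoter luciferase construct, treated with compounds 24 hr at 37C. Then P450-Glo CYP3A4 Luciferin-IPA substrate (3uM final) for 3 hr at 37C, One-Glo added, luminescence read.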

[20] = target: Nuclear receptor subfamily 1 group I member 2 (Homo sapiens) (UniProt O75469); experiment: Human pregnane X receptor (PXR) activation by small molecules, qHTS assay (AID 1346985); note: nearly all actives have a fitted effect of over 40% in size
Procedure, shortened: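 DPX-2 cells (HepG2 co-transfected with a PXR response element and a CYP3A4-promoter luciferase construct) were seeded at 2,000 per well, rested 5 hr at 37C, then exposed to DMSO-dissolved compounds for 24 hr. Activation was read as luciferase luminescence.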
% is set by controls: 0 for no effect and ±100 for the full control effect.

CN1CCN(CC(=O)N2c3ccccc3C(=O)Nc3cccnc32)CC1
inactive: activity change, negative = inhibition [1] 0.681% [at 8.39 µM] | activity change, negative = cytotoxicity [2] -1.63% [at 8.39 µM] | activation [3] -0.718% [at 8.39 µM] | activity change, negative = inhibition [4] 9.85% [at 8.39 µM] | activity change, negative = cytotoxicity [5] 1.84% [at 8.39 µM] | activity change, negative = cytotoxicity [6] -2.12% [at 8.39 µM] | viability change, negative = cytotoxic [7] -11.9% [at 6.97 µM] | activity change, negative = cytotoxicity [8] -15% [at 6.97 µM] | activation [9] -0.857% [at 6.97 µM] | activity change, negative = cytotoxicity [10] 5.67% [at 8.39 µM] | caspase activation [11] -1.35% [at 8.39 µM] | activity change, negative = cytotoxicity [12] 7.7% [at 8.39 µM] | caspase-3/7 activation [13] 0.448% [at 8.39 µM] | activity change, negative = cytotoxicity [14] -1.47% [at 8.39 µM] | activation [15] -11.1% [at 8.39 µM]

CCCCCCCCOS(=O)(=O)O
inactive: outcome [1] | Potency [2] | Potency [3] | Potency [4] | Potency [5] | Potency [6] | outcome [7] | outcome [9] | outcome [16] | outcome [17] | Potency [10] | Potency [11] | Potency [14] | Potency [15]

COC(=O)CCCCCCCC(=O)OC
inactive: outcome [1] | Potency [2] | Potency [3] | Potency [4] | Potency [5] | outcome [7] | outcome [8] | outcome [16] | outcome [17] | Potency [10] | Potency [11] | Potency [12] | outcome [13] | Potency [14] | Potency [15]

O=C(O)C(=O)Cc1ccccc1
inactive: outcome [1] | Potency [2] | Potency [3] | Potency [4] | Potency [5] | Potency [6] | outcome [7] | outcome [9] | outcome [16] | outcome [17] | Potency [10] | Potency [11] | Potency [12] | outcome [13] | Potency [14] | Potency [15]

O=C(NCCN1CCOCC1)c1ccc(Cl)cc1
inactive: outcome [1] | Potency [2] | Potency [3] | Potency [4] | Potency [5] | Potency [6] | outcome [7] | outcome [9] | Potency [10] | Potency [11] | Potency [12] | Potency [14] | Potency [15] | max activation [18] 1.47% | Potency [19] | Potency [20]

CC(=O)c1sc(C)nc1C
inactive: outcome [1] | Potency [2] | Potency [3] | Potency [4] | Potency [5] | Potency [6] | outcome [7] | outcome [8] | outcome [16] | outcome [17] | Potency [11] | Potency [12] | outcome [13] | Potency [15]

Nc1ncnc(Nc2ccccc2)n1
inactive: outcome [1] | Potency [2] | Potency [3] | Potency [4] | Potency [5] | Potency [6] | outcome [7] | outcome [8] | outcome [16] | outcome [17] | Potency [10] | Potency [11] | Potency [12] | outcome [13] | Potency [14] | Potency [15] | max activation [18] 2.76% | Potency [19] | Potency [20]

C=C(C)C1CCC(C)(O)CC1 (stereo not given)
inactive: outcome [1] | Potency [2] | Potency [3] | Potency [4] | Potency [6] | outcome [7] | outcome [8] | outcome [9] | outcome [16] | outcome [17] | Potency [10] | Potency [11] | Potency [12] | outcome [13] | Potency [14] | Potency [15]
